Experimental data taken from PubChem BioAssay (NCI).
The panel holds about 83,000 compounds, 20% with a hit somewhere; the sample as a whole holds those more often.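 Treatment: one concentration, 48 hours, 96-well format. Scoring: percent growth, with anything below 10 considered active.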 Values without a mark were called inactive. Calls of active or inactive are those of the source.

The compounds below were run on HCT-116 colon (assay: NCI-60 one-dose screen, 48 h (100 = growth as untreated, 0 = no growth, -100 = all killed)). Conditions: 10 µM unless noted.

SMILES	growth
O=C1[C@@H]2Cc3c([nH]c4ccccc34)[C@H](c3c(Cl)cccc3Cl)N2C(=O)CN1C1CCN(Cc2ccccc2)CC1	-32.8% (active)
COc1ccc(C(=O)c2c(N)c(C#N)cn2-c2cccc(OC)c2)cc1	16.8%
Nc1ccc(-c2nnc(SCc3ccc(O)c4ncccc34)o2)cc1	0.176% (active)
C/C(=N/Nc1nc(N/N=C(/C)c2ccc([N+](=O)[O-])cc2)nc(N2CCOCC2)n1)c1ccc([N+](=O)[O-])cc1	70.6%
O=C1c2c(O)cc(O)cc2O[C@@H](c2ccc(O)cc2)[C@@H]1c1c(O)cc(O)c2c(=O)cc(-c3ccc(O)c(O)c3)oc12	100%
COc1ccc2c(c1)oc1c3[nH]c4ccccc4c3c3c(c21)C(=O)N(O)C3=O	21.5%
COc1cc2c3c(n(CCCNC4CCCCC4)c(=O)c2cc1OC)-c1cc2c(cc1C3=O)OCO2	-72.3% (active)
C=CCn1c(SCC(=O)Nc2cccc(C(=O)/C=C/c3cc(OC)c(OC)c(OC)c3)c2)nc2ccccc2c1=O	-26.4% (active)
O=C1c2c(c3c4cc(O)ccc4oc3c3[nH]c4ccccc4c23)C(=O)N1O	-45.8% (active)
COC(=O)c1nc(-c2ccc(C)cc2)oc1S(=O)(=O)N1CCN(c2oc(-c3ccccc3)nc2C#N)CC1	92.8%
COc1ccc(-c2nnc(SCc3ccc(O)c4ncccc34)n2-c2ccccc2)cc1	7.39% (active)
Oc1ccccc1/C=N/Nc1nc(N/N=C/c2ccccc2O)nc(N2CCOCC2)n1	19.2%
NS(=O)(=O)c1ccc(-n2cc(CC=O)nn2)cc1	108%
O=C(Cn1cc(CN2C(=O)c3ccc([N+](=O)[O-])cc3C2=O)nn1)Nc1ccc(F)cc1Cl	102%
C/C=C/C=C1\C[C@H]2CO[C@H](O2)C1=O	82.3%
O=C(COc1ccc(/C=C2\SC(=O)NC2=O)cc1)Nc1ccc(C(=O)/C=C/c2cc3ccccc3nc2Cl)cc1	-57.2% (active)
O=c1oc2ccc(-c3ccc(F)cc3F)cc2c(=O)n1-c1ccc(F)c(F)c1	6.87% (active)

Each compound was assayed on HCC-2998 colon in the same assay as above. Conditions: 10 µM unless noted.

SMILES	growth
CC(=O)NC(C)(C)C(=O)N1CCC[C@H]1C(=O)NC(C)(C)C(=O)N[C@@H](C)C(=O)NC(C)(C)C(=O)NC(C)(C)C(=O)N[C@@H](CCC(N)=O)C(=O)NC(C)(C)C(=O)N[C@H](C(=O)NC(C)(C)C(=O)NCC(=O)N[C@@H](CC(C)C)C(=O)NC(C)(C)C(=O)N1CCC[C@H]1C(=O)N[C@H](C(=O)NC(C)(C)C(=O)NC(C)(C)C(=O)N[C@@H](CCC(N)=O)C(=O)N[C@@H](CCC(N)=O)C(=O)N[C@H](CO)Cc1ccccc1)C(C)C)C(C)C	39.7% [4.25 µM]
NC(=S)N/N=C(/C=C/c1cn(-c2ccccc2)nc1-c1ccc(Cl)cc1)c1cc2ccccc2oc1=O	66%
Cc1ccc(/C=C/c2nn3c(-c4ccco4)nnc3s2)cc1	114%
COCCOc1ccc(-c2csc(NC(C)=O)n2)cc1NS(=O)(=O)c1cccc2c(N(C)C)cccc12	113%
COc1cc2cc(Oc3ccc(NC(=O)c4cccc(C(F)(F)F)c4)cc3)c(C)nc2cc1OCCN(C)C	80.3%
C=C(C)[C@@H]1CC[C@]2(COS(C)(=O)=O)CC[C@]3(C)[C@H](CC[C@@H]4[C@@]5(C)CCCNC(C)(C)[C@@H]5CC[C@]43C)[C@@H]12	16.4%
NC(=O)C(=Cc1ccc(Cl)cc1)C(N)=O	85.7%
CCc1ccc(NC(=O)N[C@@H](Cc2cccc(F)c2)C(=O)N[C@@H]2C(=O)N3CCC[C@H]3C(=O)N3CCCC[C@H]3C(=O)N[C@@H](C)C(=O)N3C[C@H](C)C[C@H]3C(=O)O[C@H]2C)c(F)c1	5.04% (active)
O=C1c2cc(Br)ccc2-n2c1nc1cc(Br)ccc1c2=O	108%
C/C=C/[C@@H]1C=C[C@@H]2C[C@H](C)CC[C@H]2[C@]1(C)/C(O)=C1/C(=O)[C@H](CO)N(C)C1=O	57%
CCOC(=O)c1ccc(N/C=C/C(=O)c2ccccc2)cc1	109%
CC(=O)C1=NN(c2ccc(Cl)cc2)C(=O)CN1C	104%
CCn1c2ccc(/C=N/OCCCN(C)C)cc2c2cc(/C=N/OCCCN(C)C)ccc21	-49.4% (active)
